Laboratory results taken from the supplement of paper PMC3334620.
The full ranking holds about 33,000 sequences; the median of “E-score (-0.5 to 0.5)” is about -0.016, and the highest 2% start at about 0.32. The entries come from a sample that favours the highest values as a whole.

biological target: T1, Stp1 (UniProt B3LFK1); experiment: PBM E-score (8-mer binding enrichment) (E-score (-0.5 to 0.5)); higher = stronger / more preferred TF binding; conditions: protein concentration: 200 nM; construct: GST-full length
T1 sequence: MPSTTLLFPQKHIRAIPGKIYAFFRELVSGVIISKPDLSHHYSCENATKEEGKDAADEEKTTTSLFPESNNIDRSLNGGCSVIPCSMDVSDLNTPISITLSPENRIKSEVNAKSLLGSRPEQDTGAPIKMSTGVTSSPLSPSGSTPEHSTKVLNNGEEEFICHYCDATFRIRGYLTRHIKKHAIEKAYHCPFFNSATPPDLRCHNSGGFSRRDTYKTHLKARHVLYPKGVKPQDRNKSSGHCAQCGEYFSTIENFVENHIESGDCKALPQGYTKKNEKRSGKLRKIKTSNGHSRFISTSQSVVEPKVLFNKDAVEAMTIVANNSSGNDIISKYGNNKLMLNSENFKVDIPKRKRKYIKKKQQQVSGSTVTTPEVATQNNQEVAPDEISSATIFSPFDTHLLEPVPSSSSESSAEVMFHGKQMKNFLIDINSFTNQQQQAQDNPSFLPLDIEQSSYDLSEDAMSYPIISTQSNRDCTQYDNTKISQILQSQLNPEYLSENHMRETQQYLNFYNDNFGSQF
Outline: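 Yeast transcription factors carrying a GST tag, as full-length proteins or DNA-binding domains, were produced by PURExpress in vitro transcription/translation. About 100-200 nM protein was applied to universal all-10-mer Agilent arrays, double-stranded by primer extension on fresh or once-stripped slides. Bound protein was detected with fluorescent anti-GST, and scans were normalised with masliner. The Universal PBM Analysis Suite gave each ungapped eight-base word, pooled with its reverse complement, an E-score, a modified Wilcoxon-Mann-Whitney statistic.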

Compared with CACGTGCG, CAGGATTC is lower in “PBM E-score” value: 0.272 for the first, -0.173 for the second.

Compared with AGCCTCGA, GCCATTGA is higher in “PBM E-score” value: -0.172 for the first, 0.226 for the second.

Compared with AGGCTCTC, GGGCTCTA is higher in “PBM E-score” value: -0.137 for the first, -0.0132 for the second.

Compared with CAGCTCTC, CGGCTCTC is higher in “PBM E-score” value: -0.325 for the first, 0.334 for the second.

First: CGGCTCTA
Second: AGGCTCTA
The “PBM E-score” value of the first is higher: 0.425 for the first, 0.15 for the second.

Going from CGCACTCC to CAGAGCTA, the “PBM E-score” value rises from -0.172 to -0.171.

First: AGGGCGCC
Second: AGGGCGGC
The “PBM E-score” value of the first is higher: 0.343 for the first, 0.14 for the second.

Compared with AGGGCGCG, CGGGCGCC is lower in “PBM E-score” value: 0.369 for the first, 0.269 for the second.

Compared with AGGGCGCA, AGGGGGCG is lower in “PBM E-score” value: 0.205 for the first, -0.0306 for the second.

Going from ACCAAGGT to CAGCCACA, the “PBM E-score” value rises from 0.0467 to 0.161.

First: CGGCTTAC
Second: GCTGGGTA
The “PBM E-score” value of the first is higher: 0.104 for the first, -0.175 for the second.

Compared with GCTAAAGA, GCAGGCAC is higher in “PBM E-score” value: 0.0376 for the first, 0.0604 for the second.

Compared with CAAGGCAA, CAAGGCAG is lower in “PBM E-score” value: 0.264 for the first, 0.0951 for the second.

Going from AAAGGCAG to CAAGGCAC, the “PBM E-score” value rises from 0.172 to 0.356.

First: AAAGGCAA
Second: GAAGGCAC
The “PBM E-score” value of the first is lower: 0.263 for the first, 0.368 for the second.

Going from GAAGGCAA to AAAGGCAC, the “PBM E-score” value rises from 0.218 to 0.392.

First: AGGTGGCG
Second: GCTCAGAA
The “PBM E-score” value of the first is lower: -0.0008 for the first, 0.00512 for the second.

Compared with TAGGTGGA, AGGGAAAA is higher in “PBM E-score” value: -0.21 for the first, 0.0119 for the second.

Going from AGACATTC to GGATGCCC, the “PBM E-score” value falls from -0.19 to -0.245.

Compared with GGAAAAAA, CTGCCTGA is lower in “PBM E-score” value: 0.149 for the first, -0.0731 for the second.

Compared with TATAGAGA, CGCACCAC is higher in “PBM E-score” value: 0.0248 for the first, 0.063 for the second.

Compared with CGCACCGA, CGCACCAA is higher in “PBM E-score” value: 0.0478 for the first, 0.213 for the second.

First: AGCACCGA
Second: GGCACCAC
The “PBM E-score” value of the first is lower: 0.0493 for the first, 0.324 for the second.

Going from GGCACCGA to AGCACCAC, the “PBM E-score” value falls from 0.356 to -0.134.

Compared with GGCACCAA, TGCACCAA is lower in “PBM E-score” value: 0.393 for the first, -0.0793 for the second.

Going from CCCTATTC to GACCAACC, the “PBM E-score” value falls from -0.0984 to -0.152.

Going from GTTGGCAA to AAAGGGGG, the “PBM E-score” value falls from 0.0689 to -0.423.

Going from AAGGAGAA to AGGGATTG, the “PBM E-score” value rises from -0.131 to -0.0197.

Going from AATGGTCT to AAGTCTGG, the “PBM E-score” value falls from -0.0756 to -0.218.

First: GATAGGGC
Second: CTAACGGC
The “PBM E-score” value of the first is lower: 0.0849 for the first, 0.313 for the second.

Compared with CGAACGGA, AGAACGGC is higher in “PBM E-score” value: 0.207 for the first, 0.387 for the second.

Going from CGAACGGC to AGAACGGG, the “PBM E-score” value falls from 0.467 to -0.129.

Compared with AGAACGGA, GTCCTGTA is lower in “PBM E-score” value: 0.102 for the first, -0.121 for the second.

Compared with CCAAGAGC, AAGACGGG is higher in “PBM E-score” value: 0.0254 for the first, 0.0493 for the second.

First: GTCTGTCA
Second: GTTTATTA
The “PBM E-score” value of the first is lower: -0.00712 for the first, 0.0702 for the second.

First: ATATATAT
Second: GTATATTA
The “PBM E-score” value of the first is higher: 0.303 for the first, 0.159 for the second.

Going from CTATATAG to ATATATAG, the “PBM E-score” value rises from -0.0268 to 0.318.

Going from ATATATTA to ATTTATTA, the “PBM E-score” value falls from 0.329 to 0.324.

Going from ATTATTTA to CTATATTA, the “PBM E-score” value falls from 0.281 to 0.177.

First: ATAAAGGG
Second: CCCTCAGG
The “PBM E-score” value of the first is higher: 0.0416 for the first, -0.224 for the second.

Going from ATCGTTTC to CGGTAAGA, the “PBM E-score” value rises from -0.0261 to 0.0116.

Compared with CCTTGCAC, TATCGAGA is lower in “PBM E-score” value: 0.127 for the first, -0.0215 for the second.

Compared with CGGCACCG, CCGCACCG is lower in “PBM E-score” value: 0.437 for the first, 0.288 for the second.

First: CGGCACCC
Second: AGGCACCC
The “PBM E-score” value of the first is higher: 0.338 for the first, -0.00944 for the second.

First: AGGCACCG
Second: GGGCACCC
The “PBM E-score” value of the first is higher: 0.272 for the first, -0.0477 for the second.

Going from TAGATCAA to CAAGATCG, the “PBM E-score” value falls from -0.00316 to -0.123.

First: AAAAAGTG
Second: AAACGCTT
The “PBM E-score” value of the first is higher: 0.204 for the first, -0.0887 for the second.
